Reference: ChEMBL document CHEMBL1961873, “Compounds: GSK PKIS; Assays: Nanosyn kinase panel” (2012)

What was measured:
[1] = target: Serine/threonine-protein kinase 26 (Homo sapiens) (UniProt Q9P289); conditions: at 1 µM;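 further: mean inhibition of MST4 kinase activity, reported from the GSK PKIS inhibitor-set screening panel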
[2] = target: Serine/threonine-protein kinase PAK 1 (Homo sapiens) (UniProt Q13153); conditions: at 0.1 µM
[3] = target: Serine/threonine-protein kinase PAK 1 (Homo sapiens) (UniProt Q13153); conditions: at 1 µM
[4] = target: Serine/threonine-protein kinase PAK 2 (Homo sapiens) (UniProt Q13177); conditions: at 0.1 µM
Chain of Serine/threonine-protein kinase PAK 2 (Homo sapiens) (Q13177 whole entry): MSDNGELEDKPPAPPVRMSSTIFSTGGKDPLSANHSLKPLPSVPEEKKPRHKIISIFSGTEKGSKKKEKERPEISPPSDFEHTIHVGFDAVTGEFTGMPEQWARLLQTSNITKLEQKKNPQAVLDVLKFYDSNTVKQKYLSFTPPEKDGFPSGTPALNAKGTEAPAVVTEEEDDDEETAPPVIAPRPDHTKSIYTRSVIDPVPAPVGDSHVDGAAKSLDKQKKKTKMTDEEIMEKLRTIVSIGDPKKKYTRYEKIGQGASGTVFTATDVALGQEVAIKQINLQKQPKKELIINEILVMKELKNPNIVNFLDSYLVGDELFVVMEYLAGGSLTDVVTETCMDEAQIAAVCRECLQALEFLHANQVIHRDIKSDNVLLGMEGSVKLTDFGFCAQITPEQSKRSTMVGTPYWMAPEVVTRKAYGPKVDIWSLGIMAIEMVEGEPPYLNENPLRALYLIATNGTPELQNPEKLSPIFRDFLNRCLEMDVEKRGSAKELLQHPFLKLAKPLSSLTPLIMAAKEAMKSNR

[5] = target: Serine/threonine-protein kinase PAK 2 (Homo sapiens) (UniProt Q13177); conditions: at 1 µM
[6] = target: Serine/threonine-protein kinase PAK 3 (Homo sapiens) (UniProt O75914); conditions: at 0.1 µM
Chain of Serine/threonine-protein kinase PAK 3 (Homo sapiens) (O75914 whole entry, looked up): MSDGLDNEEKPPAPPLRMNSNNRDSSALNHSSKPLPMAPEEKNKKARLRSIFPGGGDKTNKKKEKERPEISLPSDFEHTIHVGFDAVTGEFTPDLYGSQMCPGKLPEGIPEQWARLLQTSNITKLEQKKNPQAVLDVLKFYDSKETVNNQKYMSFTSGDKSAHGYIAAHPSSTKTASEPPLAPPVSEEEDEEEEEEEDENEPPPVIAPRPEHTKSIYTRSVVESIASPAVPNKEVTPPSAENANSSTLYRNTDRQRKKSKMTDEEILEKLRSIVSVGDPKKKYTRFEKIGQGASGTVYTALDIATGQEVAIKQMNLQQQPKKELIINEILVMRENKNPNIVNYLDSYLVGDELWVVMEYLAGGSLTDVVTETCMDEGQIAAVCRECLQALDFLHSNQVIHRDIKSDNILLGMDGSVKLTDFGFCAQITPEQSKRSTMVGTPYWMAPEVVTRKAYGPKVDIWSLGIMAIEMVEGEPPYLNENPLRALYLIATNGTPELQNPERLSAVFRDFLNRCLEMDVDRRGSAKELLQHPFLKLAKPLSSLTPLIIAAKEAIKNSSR

[7] = target: Serine/threonine-protein kinase PAK 3 (Homo sapiens) (UniProt O75914); conditions: at 1 µM
[8] = target: Serine/threonine-protein kinase PAK 5 (Homo sapiens) (UniProt Q9P286); conditions: at 1 µM
Chain of Serine/threonine-protein kinase PAK 5 (Homo sapiens) (Q9P286 whole entry, looked up): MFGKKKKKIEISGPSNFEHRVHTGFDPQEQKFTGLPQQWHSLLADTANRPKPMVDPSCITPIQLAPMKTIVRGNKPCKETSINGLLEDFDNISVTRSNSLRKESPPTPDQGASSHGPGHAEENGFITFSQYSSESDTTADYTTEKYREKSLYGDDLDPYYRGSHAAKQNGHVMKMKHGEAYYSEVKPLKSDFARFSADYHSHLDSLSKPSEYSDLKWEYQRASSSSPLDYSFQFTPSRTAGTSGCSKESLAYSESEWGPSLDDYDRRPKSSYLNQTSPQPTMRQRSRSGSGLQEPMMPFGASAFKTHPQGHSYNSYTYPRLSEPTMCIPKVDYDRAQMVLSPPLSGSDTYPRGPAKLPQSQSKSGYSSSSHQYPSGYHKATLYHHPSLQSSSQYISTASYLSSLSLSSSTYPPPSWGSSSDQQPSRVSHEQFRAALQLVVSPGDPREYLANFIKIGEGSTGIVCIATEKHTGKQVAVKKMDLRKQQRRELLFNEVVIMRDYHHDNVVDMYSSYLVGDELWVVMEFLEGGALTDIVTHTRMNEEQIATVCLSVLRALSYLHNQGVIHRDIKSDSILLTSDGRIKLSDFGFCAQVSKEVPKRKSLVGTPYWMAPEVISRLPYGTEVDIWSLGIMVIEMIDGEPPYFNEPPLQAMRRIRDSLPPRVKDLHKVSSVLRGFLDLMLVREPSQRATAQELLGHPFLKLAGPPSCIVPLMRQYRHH

[9] = target: Serine/threonine-protein kinase PAK 6 (Homo sapiens) (UniProt Q9NQU5); conditions: at 0.1 µM
Chain of Serine/threonine-protein kinase PAK 6 (Homo sapiens) (Q9NQU5 whole entry, looked up): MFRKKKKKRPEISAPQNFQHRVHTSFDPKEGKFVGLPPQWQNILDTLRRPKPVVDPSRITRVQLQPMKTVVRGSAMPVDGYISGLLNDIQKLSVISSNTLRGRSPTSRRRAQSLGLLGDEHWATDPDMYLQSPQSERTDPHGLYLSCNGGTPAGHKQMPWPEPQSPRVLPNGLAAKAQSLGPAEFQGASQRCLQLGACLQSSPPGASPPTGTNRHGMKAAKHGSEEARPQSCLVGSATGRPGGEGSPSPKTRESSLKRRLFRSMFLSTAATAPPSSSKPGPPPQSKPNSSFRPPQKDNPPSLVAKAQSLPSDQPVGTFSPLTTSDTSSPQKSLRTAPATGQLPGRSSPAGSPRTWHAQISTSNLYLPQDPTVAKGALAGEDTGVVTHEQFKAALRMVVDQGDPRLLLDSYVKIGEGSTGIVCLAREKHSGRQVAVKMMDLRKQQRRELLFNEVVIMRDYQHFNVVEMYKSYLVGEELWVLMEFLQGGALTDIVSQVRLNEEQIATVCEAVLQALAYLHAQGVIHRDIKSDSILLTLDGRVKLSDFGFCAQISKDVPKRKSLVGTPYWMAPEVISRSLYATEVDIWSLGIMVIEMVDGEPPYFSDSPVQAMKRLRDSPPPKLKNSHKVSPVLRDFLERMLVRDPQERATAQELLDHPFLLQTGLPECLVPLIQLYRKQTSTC

[10] = target: Serine/threonine-protein kinase PAK 6 (Homo sapiens) (UniProt Q9NQU5); conditions: at 1 µM
[11] = tested on: Tyrosine-protein kinase ABL1 (Homo sapiens), P00519 [E255K]; conditions: at 0.1 µM
[12] = tested on: Tyrosine-protein kinase ABL1 (Homo sapiens), P00519 [E255K]; conditions: at 1 µM
[13] = tested on: Tyrosine-protein kinase ABL1 (Homo sapiens), P00519 [H396P]; conditions: at 0.1 µM
[14] = tested on: Tyrosine-protein kinase ABL1 (Homo sapiens), P00519 [H396P]; conditions: at 1 µM
[15] = tested on: Tyrosine-protein kinase ABL1 (Homo sapiens), P00519 [M351T]; conditions: at 0.1 µM
[16] = tested on: Tyrosine-protein kinase ABL1 (Homo sapiens), P00519 [M351T]; conditions: at 1 µM
[17] = tested on: Tyrosine-protein kinase ABL1 (Homo sapiens), P00519 [Q252H]; conditions: at 0.1 µM
[18] = tested on: Tyrosine-protein kinase ABL1 (Homo sapiens), P00519 [Q252H]; conditions: at 1 µM
[19] = tested on: Tyrosine-protein kinase ABL1 (Homo sapiens), P00519 [T315I]; conditions: at 0.1 µM
[20] = target: Serine/threonine-protein kinase PAK 5 (Homo sapiens) (UniProt Q9P286); conditions: at 0.1 µM

Chain of Serine/threonine-protein kinase PAK 1 (Homo sapiens) (Q13153 whole entry): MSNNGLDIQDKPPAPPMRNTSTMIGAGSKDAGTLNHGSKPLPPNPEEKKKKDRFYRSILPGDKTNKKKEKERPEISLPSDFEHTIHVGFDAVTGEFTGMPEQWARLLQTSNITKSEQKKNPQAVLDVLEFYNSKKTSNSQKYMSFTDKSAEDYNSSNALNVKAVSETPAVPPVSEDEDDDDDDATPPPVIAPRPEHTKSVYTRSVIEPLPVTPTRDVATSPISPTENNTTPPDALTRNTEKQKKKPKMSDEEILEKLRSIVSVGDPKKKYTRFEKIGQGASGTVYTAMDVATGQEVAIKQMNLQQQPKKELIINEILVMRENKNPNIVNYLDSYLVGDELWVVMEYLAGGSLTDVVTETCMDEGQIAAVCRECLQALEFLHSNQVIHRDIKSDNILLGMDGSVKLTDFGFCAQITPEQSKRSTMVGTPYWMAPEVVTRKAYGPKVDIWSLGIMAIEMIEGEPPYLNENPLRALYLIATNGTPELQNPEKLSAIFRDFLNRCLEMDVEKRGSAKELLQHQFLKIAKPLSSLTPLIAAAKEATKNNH
Chain of Serine/threonine-protein kinase 26 (Homo sapiens) (Q9P289 2-416 limits assumed): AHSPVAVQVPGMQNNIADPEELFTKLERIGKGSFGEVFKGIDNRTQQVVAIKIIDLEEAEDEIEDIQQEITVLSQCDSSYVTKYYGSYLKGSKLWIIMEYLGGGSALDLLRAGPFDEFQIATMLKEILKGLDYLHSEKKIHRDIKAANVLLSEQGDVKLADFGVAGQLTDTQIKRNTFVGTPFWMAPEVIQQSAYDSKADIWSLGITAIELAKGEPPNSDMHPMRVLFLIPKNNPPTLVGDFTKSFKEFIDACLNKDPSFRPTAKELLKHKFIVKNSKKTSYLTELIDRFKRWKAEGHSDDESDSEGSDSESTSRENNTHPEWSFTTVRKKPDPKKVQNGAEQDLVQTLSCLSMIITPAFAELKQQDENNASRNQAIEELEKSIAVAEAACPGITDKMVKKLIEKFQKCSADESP

Row | Structure (SMILES) | inhibition [1] [%] | inhibition [2] [%] | inhibition [3] [%] | inhibition [4] [%] | inhibition [5] [%] | inhibition [6] [%] | inhibition [7] [%] | inhibition [8] [%] | inhibition [9] [%] | inhibition [10] [%] | inhibition [11] [%] | inhibition [12] [%] | inhibition [13] [%] | inhibition [14] [%] | inhibition [15] [%] | inhibition [16] [%] | inhibition [17] [%] | inhibition [18] [%] | inhibition [19] [%] | inhibition [20] [%]
1 | Cc1nn(C)c2cc(N(C)c3ccnc(Nc4cccc(S(N)(=O)=O)c4)n3)ccc12 | 2.03 | 5.87 | 4.55 | 0.68 | 1.06 | -1.47 | 2.95 | 5.34 | -4.18 | -9.82 | 27.9 | 73.7 | 58.2 | 90 | 58.2 | 90.2 | 45.7 | 85.4 | 20.3 | 
2 | COc1ccccc1Nc1ncc(-c2ccccc2)o1 | 0.41 | 10.5 | 12.7 | 1.73 | 1.5 | 6.21 | 6.38 | -2.65 |  | -9.8 | 3.77 | 8 | 6.53 | 15.2 | 2.78 | 10.8 | 5.47 | 9.74 | 2.77 | -2.83
3 | COC(=O)Nc1nc2cc(Oc3ccc(NC(=O)Nc4cccc(C(=O)O)c4)cc3)ccc2[nH]1 | 3.41 | 0.04 | 2.31 | -0.12 | -0.31 | 0 | 0.98 | 3.29 | 3.13 | 4.26 | -4.91 | 3.52 | 0.4 | 9.38 | 3.52 | 19.9 | 1.92 | 14.4 | 2.13 | 7.82
4 | CS(=O)(=O)CCNCc1ccc(-c2ccc3ncnc(Nc4ccc(OCc5cccc(F)c5)c(C(F)(F)F)c4)c3c2)o1 | -0.76 | 6.77 | 8.2 | 1.44 | 1.87 | 4.46 | 3.99 | -0.07 | -1.22 |  | 4.46 | 3.49 | 4.63 | 3.75 | 4.03 | 1.37 | 4.26 | 2.45 | 1.73 | 
5 | CCn1c(-c2nonc2N)nc2cncc(C(=O)N3CC[C@H](N)C3)c21 | 1.04 | 10.1 | 8.87 | 1 | 1.51 | 5.01 | 4.59 | 0.61 | -1.48 | 3.33 | 3.58 | 2.43 | 5.83 | 2.94 | 2.2 | -0.9 | 4.86 | 2.19 | 2.09 | 
6 | COc1cc2ncn(-c3cc(O[C@H](C)c4ccccc4Cl)c(C(N)=O)s3)c2cc1OC |  | 6.45 | 4.82 | 0.59 | 0.45 | 4.18 | 6.53 | 3.97 | 0.91 | 11.9 | 3.23 | 28.1 | 10.7 | 49.4 | 9.46 | 48.3 | 9.97 | 43.2 | 11.2 | 7.14
7 | CCn1c(-c2nonc2N)nc2c(N3CCCC3)nccc21 | 0.92 | 3.59 | -4.47 | -2.37 | -1.78 | -2.72 | -1.25 |  | 8.95 | 0.23 | -0.9 | -0.63 | 0.1 | -1.53 | 1.28 | -0.55 | 1.69 | -0.47 | -0.16 | -6.88
8 | COc1ccc(-c2coc3ncnc(N)c23)cc1 | 1.26 | 8.03 | 7.01 | 1.73 | 1.44 | 4.88 | 4.26 | -5.35 | -2.56 | -1.23 | 3.51 | 9.75 | 5.34 | 11.3 | 3.43 | 8.4 | 5.31 | 9.48 | 1.41 | 
9 | Cc1cccc(-c2n[nH]cc2-c2ccc3ncccc3n2)n1 | 2.02 | -2.12 | 3.22 | -2.02 | -0.91 | 0.55 | 1.22 | -3.76 | -5.68 | -8.92 | 4.1 | 29.4 | 5.48 | 35.5 | 2.99 | 35.3 | 3.21 | 29.6 | -0.61 | -7.66
10 | CCn1c(-c2nonc2N)nc2cncc(C(=O)N3CCNCC3)c21 | 1.91 | 9.41 | 15.3 | 3.6 | 4.45 | 7.27 | 9.28 | 8.13 | -5.05 | 0.53 | -1.75 | 4.64 | 4.85 | 4.82 | -1.66 | -0.43 | 3.41 | 4.95 | 1.64 | 6.95
11 | O=C1NC(=O)C(c2ccccc2Cl)=C1Nc1cccc(O)c1 | 2.65 | 3.51 | 3.76 | 1.94 | 1.62 | 2.51 | 3.3 | -1.3 | -0.02 | 11.2 | 1.22 | 1.02 | 3.02 | 1.17 | -0.23 | 2.78 | 2.48 | 1.91 | 3.52 | 11.9
